About 79,000 compounds went through this panel and 15% of them were active in at least one assay; those are over-represented in the sample as a whole. Activity calls are given as the source filed them. Cut-off read from the data, not from the text of the source: active = growth inhibition above about 70%; inactive = the rest.
Legend:
[1] = NCI Yeast Anticancer Drug Screen. Data for the rad52 strain (AID 147);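 note: 0% = growth of vehicle-treated control cultures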; conditions: S. cerevisiae rad52 mutant growth inhibition, hits give high values
Procedure, shortened: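 Read-out: growth inhibition versus vehicle-treated controls. Cells were a DNA repair-deficient yeast strain treated with compounds.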

[2] = NCI Yeast Anticancer Drug Screen. Data for the wt1 strain (AID 149);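 note: 0% = growth of vehicle-treated wt1 cultures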; conditions: S. cerevisiae wt1 strain (SPY 50644) growth inhibition, hits give high values
Procedure, shortened: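 Measured: growth of wt1 yeast under compound versus vehicle treatment, reported as inhibition.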

[3] = NCI Yeast Anticancer Drug Screen. Data for the rad50 strain (AID 155);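 note: 0% = growth of vehicle-only cultures of the same strain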; conditions: S. cerevisiae rad50 strain growth inhibition, hits give high values
Procedure, shortened: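 Growth of the mutant yeast was measured after compound exposure and referenced to vehicle-treated cultures.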

[4] = NCI Yeast Anticancer Drug Screen. Data for the mec2-1 strain (AID 157); conditions: S. cerevisiae mec2-1 strain, hits give high values
Procedure, shortened: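 Yeast mec2-1 mutant treated with compound. Readout: growth inhibition vs vehicle controls.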

[5] = NCI Yeast Anticancer Drug Screen. Data for the rad14 strain (AID 159);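 note: 0% = growth of vehicle-treated control cultures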; conditions: S. cerevisiae rad14 strain growth inhibition, hits give high values
Procedure, shortened: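 Here, inhibition of yeast growth was measured after compound exposure, using a strain with a genetic defect in DNA damage repair and vehicle-treated cultures as the reference.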

[6] = NCI Yeast Anticancer Drug Screen. Data for the sgs1 mgt1 strain (AID 161);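 note: 0% = growth of cultures given vehicle only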; conditions: S. cerevisiae sgs1 mgt1 strain, hits give high values
Procedure, shortened: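 Mutant yeast exposed to compound; growth scored against vehicle-only wells.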

[7] = NCI Yeast Anticancer Drug Screen. Data for the cln2 rad14 strain (AID 165);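 note: 0% = growth equal to vehicle treated cultures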; conditions: S. cerevisiae cln2 rad14 strain, hits give high values
Procedure, shortened: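 cln2 rad14 yeast strain; compound exposure; growth inhibition read vs vehicle controls.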

[8] = NCI Yeast Anticancer Drug Screen. Data for the bub3 strain (AID 167); conditions: S. cerevisiae bub3 mutant strain, hits give high values
Procedure, shortened: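 Whole-cell yeast assay. The mutant strain was incubated with compounds, and growth inhibition was determined by comparison with vehicle-treated cells.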

[9] = NCI Yeast Anticancer Drug Screen. Data for the wt2 strain (AID 169);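 note: 0% = growth of vehicle-treated yeast cultures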; conditions: S. cerevisiae wt2 strain growth inhibition, hits give high values
Procedure, shortened: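 Read-out: growth inhibition versus vehicle-treated control cultures after compound exposure of the yeast strain.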

[10] = NCI Yeast Anticancer Drug Screen. Data for the mlh1 strain (AID 171);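 note: 0% = growth of vehicle-treated control cultures of the same strain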; conditions: S. cerevisiae mlh1 strain growth inhibition, hits give high values
Procedure, shortened: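 Read-out: growth inhibition versus vehicle controls. Strain: engineered yeast with a defined DNA repair or cell cycle defect, compound-treated.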

[11] = NCI Yeast Anticancer Drug Screen. Data for the sgs1 strain (AID 173);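 note: 0% = growth of vehicle-only control cultures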; conditions: S. cerevisiae sgs1 mutant, hits give high values
Procedure, shortened: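 Read-out: yeast growth inhibition relative to vehicle controls, following compound exposure of a strain with a defined DNA repair/cell cycle alteration.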

[12] = NCI Yeast Anticancer Drug Screen. Data for the mlh1 rad18 strain (AID 175); conditions: S. cerevisiae mlh1 rad18 strain growth inhibition, hits give high values
Procedure, shortened: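 Yeast w/ defined DNA-repair lesions; compound exposure; growth vs vehicle controls → % inhibition.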

[13] = NCI Yeast Anticancer Drug Screen. Data for the rad18 strain (AID 177); conditions: S. cerevisiae rad18 mutant growth inhibition, hits give high values
Procedure, shortened: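 Readout: growth inhibition vs vehicle controls. Cells: genetically altered yeast strain, DNA repair defect.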

[14] = NCI Yeast Anticancer Drug Screen. Data for the mgt1 strain (AID 153); conditions: S. cerevisiae mgt1 mutant growth inhibition, hits give high values
Procedure, shortened: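 mgt1 yeast grown with test compound; read-out is growth inhibition versus vehicle-treated cultures.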

[15] = NCI Yeast Anticancer Drug Screen. Data for the CLN2oe strain (AID 163);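 note: 0% = growth of vehicle-only control cultures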; conditions: S. cerevisiae CLN2oe strain, hits give high values
Procedure, shortened: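 Read-out: yeast growth inhibition, expressed relative to vehicle-only controls. The strain bears an engineered cell-cycle alteration.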

[16] = at 5.0 µM (retest, dose inferred, filed as 0.5)
[17] = at 50.0 µM (retest, dose inferred, filed as 5.0)

Measured: growth inhibition

CCCCCCCCCCCc1nc(N)n[nH]1
active: [1]; at 33.0 µM 87% | [1]; at 100.0 µM 96% | [2]; at 100.0 µM 95% | [3]; at 33.0 µM 92% | [3]; [17] 81% | [3]; at 50.0 µM 97.1% | [3]; at 100.0 µM 96% | [4]; at 33.0 µM 73% | [4]; [17] 87% | [4]; at 50.0 µM 96.7% | [4]; at 100.0 µM 93% | [5]; at 100.0 µM 96% | [6]; at 50.0 µM 80.6% | [7]; at 50.0 µM 75.9% | [8]; at 33.0 µM 75% | [8]; [17] 88% | [8]; at 50.0 µM 95.8% | [8]; at 100.0 µM 91% | [9]; at 33.0 µM 92% | [9]; at 100.0 µM 97% | [10]; at 33.0 µM 79% | [10]; at 100.0 µM 95% | [11]; at 33.0 µM 92% | [11]; at 100.0 µM 96% | [12]; at 50.0 µM 93% | [13]; at 100.0 µM 94%
inactive: [1]; at 1.2 µM -1% | [1]; at 3.7 µM -7% | [1]; at 11.0 µM 5% | [2]; at 1.2 µM -3% | [2]; at 3.7 µM -4% | [2]; at 11.0 µM 1% | [2]; at 33.0 µM 67% | [3]; at 1.2 µM -11% | [3]; at 3.7 µM -13% | [3]; [16] -181% | [3]; at 11.0 µM -7% | [4]; at 1.2 µM -4% | [4]; at 3.7 µM 1% | [4]; [16] -48% | [4]; at 11.0 µM 0% | [5]; at 1.2 µM 5% | [5]; at 3.7 µM 1% | [5]; at 11.0 µM 7% | [5]; at 33.0 µM 65% | [6]; [16] -66% | [6]; [17] 59% | [7]; [16] -79% | [7]; [17] 62% | [8]; at 1.2 µM 5% | [8]; at 3.7 µM -2% | [8]; [16] -79% | [8]; at 11.0 µM 4% | [9]; at 1.2 µM 5% | [9]; at 3.7 µM 6% | [9]; at 11.0 µM 24% | [10]; at 1.2 µM -10% | [10]; at 3.7 µM -6% | [10]; at 11.0 µM -3% | [11]; at 1.2 µM -5% | [11]; at 3.7 µM -13% | [11]; at 11.0 µM 21% | [12]; [16] -154% | [12]; [17] 20% | [13]; at 1.2 µM -12% | [13]; at 3.7 µM -5% | [13]; at 11.0 µM -7% | [13]; at 33.0 µM 68%

COc1cc(NCc2ccc3nc(N)nc(N)c3c2C)cc(OC)c1OC
active: [3]; at 100.0 µM 78% | [4]; at 33.0 µM 82% | [4]; at 100.0 µM 95% | [11]; at 100.0 µM 75%
inactive: [1]; at 1.2 µM 1% | [1]; at 3.7 µM 5% | [1]; at 11.0 µM 17% | [1]; at 33.0 µM 37% | [1]; at 100.0 µM 68% | [2]; at 1.2 µM -1% | [2]; at 3.7 µM -4% | [2]; at 11.0 µM -6% | [2]; at 33.0 µM -7% | [2]; at 100.0 µM 1% | [14]; at 1.2 µM -3% | [14]; at 3.7 µM -6% | [14]; at 11.0 µM -7% | [14]; at 33.0 µM -7% | [14]; at 100.0 µM 37% | [3]; at 1.2 µM -3% | [3]; at 3.7 µM -3% | [3]; at 11.0 µM 7% | [3]; at 33.0 µM 28% | [3]; at 50.0 µM -7.65% | [4]; at 1.2 µM -4% | [4]; at 3.7 µM 8% | [4]; at 11.0 µM 39% | [4]; at 50.0 µM 54.6% | [5]; at 1.2 µM -2% | [5]; at 3.7 µM -6% | [5]; at 11.0 µM -8% | [5]; at 33.0 µM -5% | [5]; at 100.0 µM 43% | [6]; at 50.0 µM 0.6% | [15]; at 1.2 µM -8% | [15]; at 3.7 µM -18% | [15]; at 11.0 µM -17% | [15]; at 33.0 µM -16% | [15]; at 100.0 µM 30% | [7]; at 50.0 µM -1.2% | [8]; at 1.2 µM -13% | [8]; at 3.7 µM -15% | [8]; at 11.0 µM -15% | [8]; at 33.0 µM -24% | [8]; at 50.0 µM -46.8% | [8]; at 100.0 µM 43% | [9]; at 1.2 µM -4% | [9]; at 3.7 µM -5% | [9]; at 11.0 µM -7% | [9]; at 33.0 µM -2% | [9]; at 100.0 µM 46% | [11]; at 1.2 µM -2% | [11]; at 3.7 µM -2% | [11]; at 11.0 µM 5% | [11]; at 33.0 µM 22% | [12]; at 50.0 µM -74.6%

Source: PubChem BioAssay (NCI)
